# Shown are actives, neighbours in structure and some others; about 13% of the full set was active somewhere.
# CHOP inhibitor – inhibitors of CHOP promoter induction, primary screen, cell-based, unfolded protein response, luciferase reporter; CHO-K1 CHOP-promoter luciferase, tunicamycin-induced, 15-18 h; inhibition, % at 10 µM; hit rate 3.8% among 220,000;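 active = compounds that reduced the stress-induced luciferase reporter signal by more than about 70% of percent inhibition, limit read from the data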
# WT yeast gro inh – growth inhibition of WT strain, primary screen, mitochondrial fusion inhibitor project, WT and mutant strains, chemical genetic; mitochondrial fusion phenotypic screen; hit rate 2.1% among 190,000; inhibition, % at 10 µM; in the data active = inhibition above about 58%; tested in S. cerevisiae
# L major viab – Leishmania major promastigote growth inhibition, primary screen. inhibition, % at 10 µM. Leishmania major promastigotes, resazurin fluorescence viability. hit rate 9% among 200,000; in the data active = inhibition above about 50%;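 also: promastigotes grown with compound for 44 hours at 28 °C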
# RAM inhibit – inhibitors of the yeast RAM network, primary screen, dse1pr::URA3 reporter, 5-FOA selection; S. cerevisiae dse1pr::URA3 reporter, 5-FOA growth OD615, 2 d; analog-sensitive cbk1-as2 kinase mutant strain; inhibition, % at 50 µM; hit rate 1.8% among 190,000; AID 868, 2007;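 active = inhibition above a set limit, 3 SD over mean compound inhibition, cut at about 8.4% in these data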;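 also: inhibition rescues growth on 5-FOA so higher OD means more RAM inhibition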
# RAM 5-FOA – 5-FOA growth of efflux-deficient control yeast, dose response, counter-screen for RAM network inhibitor project, S. cerevisiae, OD615 | AID 1305, 2008 | shares compounds with RAM inhibit | max inhibition, % | 1,200 tested, under 10 active | S. cerevisiae efflux-deficient reporter strain, 5-FOA growth OD615, 2 days; call rule not given here
# CHOP inh conf – retest of CHOP induction inhibitors, confirmation, cell-based. shares compounds with CHOP inhibitor. CHO-CHOP promoter luciferase reporter, tunicamycin-induced, luminescence. inhibition, % at 10 µM. hit rate 45% among 2,100. AID 504437, 2011;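 active = mean of three repeat readings of reporter signal inhibition above a set limit, cut at about 70% in these data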
# Hits are given with their value; . = inactive; / = no result shown.
SMILES,CHOP inhibitor,WT yeast gro inh,L major viab,RAM inhibit,RAM 5-FOA,others
Cc1ccc(/C=C/C2=NN(Cc3ccccc3)C(=O)CC2)cc1,.,.,.,.,/,
C=CCn1c(SCc2csc(C)n2)nc2sc3c(c2c1=O)CCCCC3,.,.,.,17,.,
Brc1ccc(CSc2nnc(Cc3c[nH]c4ccccc34)o2)cc1,103,68,.,13,.,CHOP inh conf=.
COc1ccc(-c2csc(NCc3ccco3)n2)cc1C,.,.,.,13,.,
Cc1ccccc1N/C(SCc1ccc(Cl)cc1)=C(/C#N)C(=O)NCc1ccco1,.,.,.,15,.,
CCOC(=O)Cc1csc(NC(=O)c2c(O)c3ccccc3n(CC(C)C)c2=O)n1,85.0,.,79.3,13.2,.,
Cc1ccc(OCCn2cc(/C=C(\C#N)C(=O)NCC3CCCO3)c3ccccc32)cc1C (stereo unspecified),.,.,.,12,.,
Cc1ccc(C(=O)NCc2nnc(SCC(=O)NC(C)c3ccccc3)n2C)cc1 (stereo unspecified),.,.,.,.,/,
CCOC(=O)N1CCN(C(=O)CSc2nnc(COc3ccc(Cl)cc3)o2)CC1,.,.,.,.,/,
N#Cc1ccc(-c2cccnc2)nc1SCc1ccc(Cl)c(Cl)c1,.,74.8,.,13.3,.,
COc1ccc(C(=O)NC(=S)Nc2cccc(Cl)c2N2CCOCC2)cc1[N+](=O)[O-],.,.,.,.,/,
Cc1ccc(/C=N/NC(=O)CCCOc2ccc(Cl)cc2Cl)cc1,100,.,.,12,.,CHOP inh conf=106
CCOCCCNC(=O)/C(C#N)=C/c1ccc(-c2ccc(S(=O)(=O)N3CCOCC3)cc2)o1,.,.,.,12,.,
Cc1cccc(C)c1OCC(O)Cn1c2ccccc2c2ccccc21 (stereo unspecified),107,83,.,15,.,CHOP inh conf=.
O=C(N/N=C/c1c(Cl)[nH]c2ccccc12)c1ccc2c(c1)OCCO2,.,/,/,/,/,
COc1ccc(C(=O)/C=C/C(=O)N(CC(=O)NCCC(C)C)Cc2cccs2)c(O)c1,106,.,.,12,.,CHOP inh conf=113
CCC(C)NS(=O)(=O)c1ccc(S(=O)(=O)N(CCc2ccc(OC)c(OC)c2)Cc2cccs2)cc1 (stereo unspecified),.,.,55.1,15.0,.,
O=[N+]([O-])c1ncn(C23CC4CC(CC(C4)C2)C3)n1,.,/,/,/,/,
O=c1c2ccccc2oc2nc(-c3cccs3)n(CCc3ccccc3)c(=O)c12,.,.,.,.,/,
O=C(/C=C/c1cccc(C(F)(F)F)c1)Nc1cccc(C(F)(F)F)c1,97,.,96,12,.,CHOP inh conf=100
COc1ccc(C(=O)CSc2nc(C(C)(C)C)nc3ccccc23)cc1,.,.,.,13,.,
COc1cccc(/C=C(/C(=O)OCC(=O)NC2CCCCCCC2)c2ccccc2)c1,.,.,.,12.6,.,
Cc1ccc(S(=O)(=O)/N=C2/C=C(C3C(=O)CC(C)(C)CC3=O)C(=O)c3ccccc32)cc1,.,.,.,.,/,
O=C(Nc1ccccc1Cc1ccccc1)c1oc2ccccc2c1COc1ccccc1,.,.,.,12,.,
CNS(=O)(=O)c1cccc(C(=O)OCc2csc(-c3ccccc3)n2)c1,.,.,.,16,.,
SMILES,CHOP inhibitor,WT yeast gro inh,L major viab,RAM inhibit,RAM 5-FOA,others
COc1ccc(C)cc1N1C(=N)/C(=C2/Nc3ccccc3S2)C(c2ccccc2)C1=O (stereo unspecified),98,84,100,13,.,CHOP inh conf=.
CCCS(=O)(=O)c1c(S(=O)(=O)CCC)c2c(N)cccn2c1C(=O)c1ccc(Br)cc1,.,.,.,13,.,
COc1ccc(NC(=O)c2ccc(COc3ccccc3Br)o2)cc1OC,.,.,.,.,/,
O=C(/C=C/c1ccccc1)n1cnnc1SC/C=C/c1ccccc1,.,.,.,11.7,.,
CCCSc1nc2c(cnn2-c2ccc(C)cc2)c(=O)[nH]1,.,.,.,.,/,
CCCOc1ccc(/C=N/Nc2ccccc2[N+](=O)[O-])c(OCCC)c1,.,.,.,16.0,.,
CN(CC(=O)O)S(=O)(=O)c1ccc2c(c1)NC(=O)CC(=O)N2,.,.,.,.,/,
